An excerpt weighted towards active compounds, which were near 10% of everything screened.
Sfp PPTase inh = inhibitors of Bacillus subtilis Sfp phosphopantetheinyl transferase. 310,000 tested, 3.5% active. Q9F4F7. Potency, µM, inactives show largest response in the series, negative = inhibition, actives largely listed as inhibitors. Biochemical Sfp PPTase activity, qHTS. AID 1490;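 also: the enzyme is Sfp with the accession as filed and its product quenches rhodamine fluorescence; potency is read from the fitted curve at half-maximal effect; 0% = enzyme reaction without inhibitor and -100% = no enzyme wells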
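After 15 min at room temperature with compound, 15 nM Sfp received 5 uM rhodamine-CoA plus 12.5 uM BHQ-2-ybbR (50 mM Hepes pH 7.6, 10 mM MgCl2). Rate came from the fluorescence difference over 30 min, ex 525/em 598 nm.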
VDR inh = blocks the human vitamin D receptor | VDR-SRC2-3 peptide fluorescence polarization, 2 h | Potency, µM, without a hit: max response, negative = inhibition, hits mostly inhibitors | 400,000 tested, 0.93% active | AID 504847; also: potency is read from the fitted curve at half-maximal effect
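Measured by FP: displacement of SRC2-3 coactivator peptide from VDR by library compounds, following a two-hour ambient incubation.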
PLK1 PBD inh = inhibitors of human PLK1 polo-box domain binding. Plk1 PBD binding of FITC phosphopeptide, fluorescence polarization. Potency, µM, without a hit: max response, negative = inhibition, hits mostly inhibitors. 360,000 tested, 2.8% active; also: potency is read from the fitted curve at half-maximal effect; series mostly up to about 57 µM; nearly all actives have a fitted effect of over 65% in size
Target sequence (P53350 whole entry, looked up, the tested form may be a part): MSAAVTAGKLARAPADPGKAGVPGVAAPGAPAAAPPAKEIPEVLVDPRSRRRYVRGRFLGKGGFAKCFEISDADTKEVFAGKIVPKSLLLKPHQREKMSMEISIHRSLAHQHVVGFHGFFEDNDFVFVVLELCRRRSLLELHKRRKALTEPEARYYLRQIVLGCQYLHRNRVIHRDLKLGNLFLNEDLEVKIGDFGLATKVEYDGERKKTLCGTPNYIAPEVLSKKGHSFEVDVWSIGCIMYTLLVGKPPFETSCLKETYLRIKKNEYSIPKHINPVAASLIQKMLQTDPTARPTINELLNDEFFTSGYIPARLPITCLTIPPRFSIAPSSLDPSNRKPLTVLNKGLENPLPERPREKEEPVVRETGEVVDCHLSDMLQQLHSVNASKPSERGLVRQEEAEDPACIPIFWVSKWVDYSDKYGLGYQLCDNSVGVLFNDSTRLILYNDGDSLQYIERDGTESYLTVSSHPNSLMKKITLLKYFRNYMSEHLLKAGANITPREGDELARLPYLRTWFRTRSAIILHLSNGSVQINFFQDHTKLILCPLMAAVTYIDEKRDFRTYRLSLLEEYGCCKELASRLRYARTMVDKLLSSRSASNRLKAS
Mm-Cpn inhibitor = inhibitors of Methanococcus maripaludis chaperonin TRiC (MmCpn); purified Mm-Cpn ATPase, ADP Transcreener TR-FRET; Potency, µM (doses to about 76.9 µM), without a hit: top-dose activity, negative = inhibition, hits mostly inhibitors; 330,000 tested, 0.031% active; AID 504842; also: potency is read from the fitted curve at half-maximal effect; nearly all actives have a fitted effect of over 80% in size
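25 nM Mm-CPN + cpd, 10 min 37°C; + 10 uM ATP, 30 min 37°C; buffer 30 mM Tris pH 7.4, 100 mM KCl, 5 mM MgCl2, 1 mM DTT; Transcreener ADP HTRF detection 30 min RT.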
CCT chaperon mod = modulators of cytosolic chaperonin (CCT/TRiC) activity | purified chaperonin ATPase assay, HTRF ADP detection, 30 min | 360,000 tested, 0.3% active | activity change, % (concentration not given with the values), hits read low; in the data active = activity change below about -30%
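TRiC at 40 or 20 nM final (batch-dependent) in 30 mM Tris pH 7.4, 100 mM KCl, 5 mM MgCl2, 1 mM DTT, with compound at single 76 uM and 10 uM ATP, 30 min at 37 deg C. ADP detected by HTRF Transcreener, 665/615 ratio.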
G9a block = G9a (human) methyltransferase inhibition; Q96KQ7; G9a H3K9 monomethylation, AlphaScreen, 2 h; Potency, µM (series often up to 102 µM), inactives show top-dose activity, negative = inhibition, usual class: inhibitors; 350,000 tested, 8.8% active; AID 504332; also: potency is read from the fitted curve at half-maximal effect; nearly all actives have a fitted effect of over 75% in size
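Chemiluminescent proximity detection of H3K9 monomethylation, read after 10 min bead incubation in the dark. Reaction: 20 nM G9a, 500 nM biotin-H3K9 peptide, 20 uM SAM cofactor, 2 h, room temperature, following 15 min enzyme-compound preincubation.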
The depositor's hits bear a star; ? = inconclusive; . = not tested or not shown; [ ] = remark or other dose. Unless noted, calls follow the shape of the dose curve; as a rule, active = well fitted curve in the direction sought with a large enough effect; inconclusive = small, poorly fitted or top-dose-only effect, or another doubt; inactive = no such curve, though single readings can be large; an effect the other way counts as inactive or inconclusive. Unless noted, % is scaled to controls: 0 for no effect and ±100 for the full control effect.

SMILES	Sfp PPTase inh	VDR inh	PLK1 PBD inh	Mm-Cpn inhibitor	CCT chaperon mod	G9a block
CCOC(=O)C1CCN(Cc2oc(CO)cc(=O)c2O)CC1	14%	-6%	-1%	1%	1	11µM*
COc1ccc(NC(=S)Nc2cccc(Cl)c2)cc1OC	?	7%	-14%	-2%	-1	50µM*
Cc1[nH]c(-c2ccc(F)cc2)cc1C(=O)N1CCN(c2ccccc2)CC1	5%	13%	-1%	-1%	1	50µM*
CC(C)CC(NC(=O)C(COCc1ccccc1)NC(=O)OC(C)(C)C)C(=O)NN (stereo unspecified)	13%	-22%	27µM*	0%	0	-12%
CC(C)=NOC[C@@H](C)[C@H](OCc1ccccc1)C(C)C	14%	.	.	.	.	.
O=S1(=O)N=C(Oc2cccc3ccccc23)c2ccccc21	14%	-3%	-17%	-2%	-1	?
Cc1cccc(C(=O)NC(=S)NCc2ccccc2)c1	.	-15%	1%	.	1	.
Cc1ccccc1-c1nnc(CN2CCN(c3cc(Cl)ccc3C)CC2)o1	.	-4%	.	.	.	2%[59 µM]
O=c1[nH]c2ccc(Cl)cc2c(O)c1Cc1ccccc1	50µM*	19%	-8%	-7%	-2	-11%
CC(C)(C)NC(=O)Cn1cc(S(=O)(=O)Cc2ccccc2Cl)c2ccccc21	.	14%	.	.	.	2%[59 µM]
CCOC(=O)C1=C(CSc2nc(-c3ccccc3)ccc2C#N)OC(N)=C(C#N)C1c1ccc(OC)cc1 (stereo unspecified)	-17%	31%	4%	?	0	32µM*
Cc1ccccc1Cn1cccc1/C=C1/C(=N)N2C=CSC2=NC1=O	1%	4%	5%	-4%	1	-2%[59 µM]
Cc1[nH]c2ccccc2c1C(=O)CSc1ccc(Cl)cc1	15%	?	12µM*	-6%	-3	-30%
CCN(C(=O)c1cn(-c2cccc(OC)c2)c(=O)c2ccccc12)c1ccccc1C	.	4%	.	.	.	-4%[59 µM]
c1ccc2c(c1)nnn2Cc1nnc2sc(-c3ccncc3)nn12	40µM*	-12%	32µM*	-7%	-4	?
CC(C)(C)N(CC#CCC(O)(c1ccccc1)c1ccccc1)CCO	40µM*	-19%	-2%	0%	1	8.9µM*
Brc1ccc(CNc2cc3c(cc2Br)OCCO3)cc1	15%	-11%	-4%	-2%	-1	45µM*
CCN1CCN(c2oc(/C=C/c3ccc(OC)c(OC)c3)nc2C#N)CC1	.	5%	.	.	.	-8%[59 µM]
COc1ccc(COC(=O)N/N=C2/C[C@@H](O)[C@@H](O)[C@@H]3[C@@H]4C(=O)N(C[C@@H]5CCCO5)C(=O)[C@H]4CC[C@H]23)cc1	-6%	.	.	.	.	.
CC(=O)Nc1ccc(S(=O)(=O)Nc2nc3ccccc3nc2Nc2ccc(S(N)(=O)=O)cc2)cc1	11%	-15%	-23%	3%	-8	45µM*
Cc1cc2c(c(SCC(=O)N(C)c3ccccc3)n1)C(=O)OC2	3%	0%	-1%	1%	-2	10%[12.7 µM]
O=C(CSc1ccc2c(c1)OCCO2)NCc1ccco1	35µM*	3%	?	2%	-1	50µM*
COc1ccc(NC(=S)Nc2ccc(OC)cc2OC)c(OC)c1	?	-12%	27µM*	0%	-4	4µM*
c1ccc(Cc2nnc3sc(-c4ccc5c(c4)OCO5)nn23)cc1	.	-20%	20µM*	.	-5	.
Cc1cccc(NC(c2cccc(Cl)c2)c2ccc3cccnc3c2O)n1 (stereo unspecified)	.	-5%	.	.	.	-41%[59 µM]
SMILES	Sfp PPTase inh	VDR inh	PLK1 PBD inh	Mm-Cpn inhibitor	CCT chaperon mod	G9a block
CN(CCOc1ccccc1)CC(=O)Nc1cc([N+](=O)[O-])ccc1Cl	9%	2%	-8%	1%	1	?
COC(=O)C(CCSC)NC(=O)c1cc2c(n(-c3ccc(C)cc3)c1=O)CCCC2=O (stereo unspecified)	4%	-18%	-20%	2%	-1	0.56µM*
CCCCOc1ccc(N(CC(=O)NC2CCCCC2)C(=O)c2snc(C(N)=O)c2N)cc1	-4%	?	34µM*	2%	-3	3%
CN1CCN(c2nc(-c3ccc4c(c3)OCO4)nc3ccccc23)CC1	12%	-7%	.	.	.	2%[0.501 µM]
O=C(CSc1cnc2ccccc2n1)c1ccc(F)cc1	-61%	-7%	?	-2%	0	7.1µM*
CCOC(=O)C(C)Sc1nc(=O)n2cc(C)ccc2n1 (stereo unspecified)	15%	5%	-2%	3%	-2	5%
Cc1ccc(-n2c(C)cc(C(=O)OCC(=O)N(C)C3CCS(=O)(=O)C3)c2C)cc1 (stereo unspecified)	-17%	5%	-9%	-2%	-4	50µM*
Oc1ccccc1CNc1ccc2c(c1)OCCO2	-8%	11%	5%	0%	1	?
O=C(CC1N=C2c3ccccc3N=C(SCc3cccc(Cl)c3)N2C1=O)NC1CCCCC1 (stereo unspecified)	.	7%	.	.	.	-1%[59 µM]
Fc1ccc(NC(=S)Nc2cccnc2)cc1Cl	28µM*	-18%	-24%	0%	-2	.
CCn1cc([N+](=O)[O-])c(C(=O)N2N=C(c3ccc(Cl)c(Cl)c3)CC2c2ccccc2O)n1 (stereo unspecified)	13%	7%	5%	-1%	1	?
CCOC(=O)c1c(-c2ccc(C)o2)csc1NC(=O)CSc1nnc(C)s1	22µM*	-18%	-9%	-4%	2	?
CCc1nnc(SCC(=O)Nc2cccc(C(F)(F)F)c2)c2cc3oc(C)cc3n12	.	12%	.	.	.	-29%[59 µM]
O=C1CC(c2ccccc2)CC(=O)C1Sc1ccc(Cl)cc1 (stereo unspecified)	-7%	?	21µM*	-1%	0	8%[59 µM]
COc1cccc(C(=O)NC(=S)Nc2ccc(Cl)cc2C(=O)O)c1	50µM*	-24%	?	3%	-3	?
CCCSc1nc(-c2ccc(OC)cc2)cc(-c2ccccc2OC)c1C#N	.	?	.	.	.	1.8µM*
CC#CC(=O)Nc1cc2c(Nc3ccc(F)c(Cl)c3)ncnc2cn1	-2%	2%	.	.	.	.
Cc1ccc(NC(=O)C2CCCN(S(=O)(=O)c3c(C)n[nH]c3C)C2)cc1C (stereo unspecified)	.	-6%	.	.	.	1%[59 µM]
CC1(C)CC(=O)C(C(c2cc([N+](=O)[O-])ccc2Cl)C2C(=O)CC(C)(C)CC2=O)C(=O)C1	.	-14%	-23%	.	-1	.

High-throughput results as filed in PubChem BioAssay.
